This is an account of results in the supplement of paper PMC7866885, “A novel bicyclic 2,4-diaminopyrimidine inhibitor of Streptococcus suis dihydrofolate reductase” (PeerJ, 2021).

SMILES strings stand for the structures. ± gives the standard deviation.

For the test, the system named is Streptococcus suis HE06. The test can be described thus: percent growth relative to DMSO control; higher = less growth inhibition. The conditions noted are these: 10 µM; incubation time 18 h. The method, then: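 CLSI broth microdilution: 5x10^4 CFU of Streptococcus suis (strain P1/7 or HE06) incubated with 10 µM Pathogen Box compound in cation-adjusted Mueller Hinton broth, 37 °C, 5% CO2, 18 h. Growth read as OD600 and expressed as percent of the DMSO-treated control (100%); mean ± SD of three independent experiments.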
`COc1cc(NC(=O)Cc2nn(C)c(=O)c3ccccc23)ccc1Cl`: the percent growth came out at 82.8 ± 6.6%.

For `CS(=O)(=O)c1cccc(-c2cnc3[nH]cc(-c4ccc(CCC(=O)O)cc4)c3c2)c1`, the percent growth was 68.7 ± 5.5%.

For `O=C(C1CCN(c2nnnn2-c2ccccc2)CC1)N1CCc2ccccc2C1`, the percent growth came to 86.9 ± 28%.

On to `NS(=O)(=O)c1cccc(-c2ccc3ncc(N4CCOCC4)nc3c2)c1`, for which the percent growth worked out at 99.2 ± 34%.

Consider `Nc1ncnc2c1c(-c1cnc3ccccc3c1)nn2CC1CCNCC1`, for which the percent growth came to 94.9 ± 5.4%.

`CC(C)(C)c1cc(C(=O)Nc2cccnc2)cc(C(=O)Nc2cccnc2)c1` had a percent growth of 80.6 ± 4.4%.

Molecule `Clc1ccc(CCNc2cc(-c3ccccc3)nc3ncnn23)cc1` had a percent growth of 79.8 ± 10%.

Molecule `Cc1cc2nc(NC(=O)C(C)(C)C)nc(Cl)c2n1Cc1ccc(Cl)cc1` yielded a percent growth of 115 ± 19%.

With `CCCCN(CCCC)c1c(C#N)cc(S(=O)(=O)Nc2ccccc2)cc1C#N`, the percent growth was found to be 86.6 ± 25%.

The molecule `CC1CCCCN1C(=O)NCCc1coc(-c2ccc(F)cc2)n1` (stereo not drawn) gave a percent growth of 79.5 ± 6.9%.

`CCCCOC(=O)Nc1cc2nc(C3CCCCC3)[nH]c2cc1N1CCCC1` showed a percent growth of 29.6 ± 40%.

Molecule `COc1cc(NC(C)CCCN)c2ncccc2c1` (stereo not drawn) displayed a percent growth of 90.6 ± 4%.

Molecule `Nc1ncnc2c1ncn2C[C@@H](O)[C@@H](O)C(=O)O` displayed a percent growth of 75.9 ± 17%.

In turn, `Cc1cc2ccccc2n1CC(=O)N1CC(C(=O)N2CCCCC2)Oc2ccccc21` (stereo not drawn) showed a percent growth of 71.6 ± 13%.

As to `COc1ccc(OC)c(NCc2ccc3nc(N)nc(N)c3c2Cl)c1`, the percent growth came out at 4.05 ± 6.3%.

`Cc1cc(C)n(-c2ccc(NC(=O)C3CCN(Cc4cnc(C)s4)CC3)cc2)n1`: the percent growth amounted to 95.3 ± 24%.

In the case of `CCc1ccccc1-n1c(C)cn2c3c(=O)n(C(C(=O)OC)C(C)C)c(=O)n(C)c3nc12` (stereo not drawn), the percent growth was found to be 109 ± 4.8%.

`Nc1ncnc2[nH]nc(Cc3cccc4ccccc34)c12` registered a percent growth of 104 ± 35%.

`FC(F)(F)c1cc(NCCc2ccccc2)nc(-c2ccccn2)n1` registered a percent growth of 1.92 ± 3.3%.

In turn, `COc1ccc(-c2nc(-c3cccc(NC(=O)Cc4ccc(F)cc4)c3)no2)cc1OC` showed a percent growth of 83 ± 3.5%.

Turning to `Cc1nnc(NCc2cccc(Cl)c2)c2ccccc12`, the percent growth came out at 80.1 ± 8.7%.

In the case of `CS(=O)(=O)c1ccccc1C(=O)N(Cc1ccccc1)c1ccccc1`, the percent growth came to 115 ± 7.9%.

The molecule `O=C(Nc1nnc(S)s1)c1cc(Br)ccc1Cl` gave a percent growth of 107 ± 10%.

As for `CCC(Sc1nc2ccccc2o1)C(=O)Nc1nccs1` (stereo not drawn), the percent growth stood at 0%.

The molecule `CN1CCN(S(=O)(=O)c2ccc(-c3ccc4c(Nc5ncc(Cl)cn5)ccnc4c3)cc2)CC1` showed a percent growth of 92.2 ± 8.5%.

Regarding `NS(=O)(=O)c1cncc(-c2ccc3nccc(-c4cn[nH]c4)c3n2)c1`, the percent growth was found to be 102 ± 33%.

For the molecule `CN(C)c1cc(NC(=O)Nc2ccccc2)c2ccccc2n1`, the percent growth is 105 ± 8.6%.

As to `CCCc1ccc(S(=O)(=O)Nc2ccc(CN3CCN(CC4CC4)CC3)cc2)cc1`, the percent growth came out at 88 ± 15%.

The molecule `COc1ccc(C2=NCCN2)cc1-c1cn(-c2cccc(C3=NCCN3)c2)nn1` showed a percent growth of 99.9 ± 10%.

In turn, `O=C(c1ccco1)N(CCCn1ccnc1)c1nc2c(Cl)cccc2s1` yielded a percent growth of 36.6 ± 38%.

Molecule `CNC(=O)c1nn(C)c2c1C(C)(C)Cc1cnc(Nc3ccc(N4CCN(C)CC4)cc3)nc1-2` showed a percent growth of 88.7 ± 21%.

On to `O=C(Nc1ccnc(-c2cccnc2)n1)c1cc(C(F)(F)F)cc(C(F)(F)F)c1`, for which the percent growth was 78.2 ± 14%.

For `CNC(=O)c1cc(S(=O)(=O)N2CCN(c3ccccn3)CC2)cs1`, the percent growth was 79.7 ± 12%.

For `Cc1ccc(-c2nc(CN(Cc3ccccn3)C(C)C)cs2)o1`, the percent growth stood at 25.7 ± 44%.

In the case of `Cc1nn(C)cc1C(C)Nc1nncc(-c2ccc(C(F)(F)F)cc2)n1` (stereo not drawn), the percent growth was determined as 116 ± 20%.

Regarding `CN1CCC(NCc2cccc(-c3ccc(S(=O)(=O)NCc4ccccc4)cc3)c2)CC1`, the percent growth turned out to be 94.9 ± 28%.

For the molecule `Cc1cccc(Cn2ccc(NC(=O)c3ccc4c(c3)OCO4)n2)c1`, the percent growth was 75.3 ± 22%.

Consider `C[C@H]1c2cccc(O)c2C(=O)C2=C(O)[C@]3(O)C(=O)C(C(N)=O)=C(O)[C@@H](N(C)C)[C@@H]3[C@@H](O)[C@@H]21`, for which the percent growth is 10.4 ± 18%.
